Compound activity (PubChem BioAssay)
Hits are enriched below; roughly 8.9% of the tested compounds scored in any of these assays.
SW480 rerep: inducers of DNA re-replication in SW480 colon cancer cells; SW480 DNA re-replication, Hoechst DNA content imaging, 48 h; Potency, µM (top dose mostly 46.1 µM), for the others: at the highest dose re-replication activation, most hits filed as activators; 1.8% of 340,000 active; also: potency is read from the fitted curve at half-maximal effect; % of control where 0% means no effect; nearly all actives have a fitted effect of over 55% in size
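250 cells/well; 23 nL cpd via pin tool; 48 hr, 37 C, 5% CO2; Hoechst 40 min; imager read of total nuclear intensity, ex 405/em 500-530 nm.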
MCF10A rereplic: DNA re-replication induction in MCF 10a cells | MCF 10A DNA re-replication, Hoechst nuclear intensity, 48 h | Potency, µM (highest dose often 46.1 µM), inactives show at the top dose activity, positive = re-replication, hits mostly activators | 2.9% of 350,000 active | AID 624296; also: potency is read from the fitted curve at half-maximal effect; % of control where 0% means no effect; nearly all actives have a fitted effect of over 50% in size
KB-V1 MDR tox: KB-V1 MDR subline cytotoxicity. KB-V1 MDR cells viability, CellTiter-Glo, 72 h. Potency, µM (doses to about 46.1 µM), hits mostly cytotoxic. 3.4% of 400,000 active; also: potency is read from the fitted curve at half-maximal effect; % is scaled to controls: 0 for no effect and ±100 for the full control effect; nearly all actives have a fitted effect of over 60% in size
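KB-V1, DMEM (no phenol red) + 10% FBS; cpd pin-transferred, titration series; 72 h, 37 degrees C; CellTiter-Glo, luminescence. Data normalized, curve-fit.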
KB-3-1 cytotox: KB-3-1 parental cell cytotoxicity. KB-3-1 viability, CellTiter-Glo ATP luminescence, 72 h. Potency, µM (top dose mostly 46.1 µM), most hits filed as cytotoxic. 1.4% of 400,000 active; also: potency is read from the fitted curve at half-maximal effect; % is scaled to controls: 0 for no effect and ±100 for the full control effect; nearly all actives have a fitted effect of over 60% in size
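Cytotoxicity measured as CellTiter-Glo luminescence after 72 h at 37 C. Compound titrations were pinned onto drug-naive KB-3-1 parental adenocarcinoma cells grown in DMEM with 10% FBS, and normalized data fitted to concentration-response curves.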
D3 ag: agonists of human D3 dopamine receptor; D3R DiscoveRx beta-arrestin cells, luminescence, 90 min; max activation, %; 0.58% of 410,000 active; AID 652048; in the data active = max activation above about 30%; also: 0% is about no effect
Target sequence (P35462 whole entry, looked up): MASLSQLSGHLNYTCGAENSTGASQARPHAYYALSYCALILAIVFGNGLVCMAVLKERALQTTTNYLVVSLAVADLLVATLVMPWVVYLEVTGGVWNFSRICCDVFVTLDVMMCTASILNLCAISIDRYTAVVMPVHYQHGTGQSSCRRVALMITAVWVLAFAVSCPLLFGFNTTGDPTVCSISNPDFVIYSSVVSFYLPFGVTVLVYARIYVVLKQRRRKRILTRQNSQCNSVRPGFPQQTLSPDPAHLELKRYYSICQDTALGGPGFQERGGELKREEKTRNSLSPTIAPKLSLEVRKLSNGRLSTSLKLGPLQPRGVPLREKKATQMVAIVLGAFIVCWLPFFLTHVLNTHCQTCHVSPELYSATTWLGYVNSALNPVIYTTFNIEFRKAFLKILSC
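Agonist mode: compounds and dopamine controls were applied to plated cells for 90 min at 37 degrees C after an overnight attachment at 1500 cells/well. Luminescent read-out followed 30 - 60 minutes at room temperature with DiscoveRx detection reagent.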
D3 antag: blocks the human D3 dopamine receptor; D3R cells, DiscoveRx beta-arrestin luminescence, antagonist mode; stronger effect = lower value; max response, negative = inhibition, %; 2.5% of 360,000 active; AID 652054; in the data active = max response below about -50%; inconclusive = no clear call, values can overlap the other calls; also: % is scaled to controls: 0 for no effect and ±100 for the full control effect
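Cells expressing the human receptor were seeded at 1500 cells/well, incubated overnight at 37 degrees C in 5% CO2, then exposed to library compounds with dopamine controls for 90 minutes at 37 degrees C before luminescent detection.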
Starred values were filed as active, the others as inactive; i = inactive; ? = inconclusive; . = not tested or not shown; [ ] = dose if it differs, or a comment. Unless noted, calls follow the shape of the dose curve; as a rule, active = well fitted curve in the direction sought with a large enough effect; inconclusive = small, poorly fitted or top-dose-only effect, or another doubt; inactive = no such curve, though single readings can be large; an effect the other way counts as inactive or inconclusive.

SMILES	SW480 rerep	MCF10A rereplic	KB-V1 MDR tox	KB-3-1 cytotox	D3 ag	D3 antag
CN(C)S(=O)(=O)c1cc(NC(=O)CSc2nn(-c3ccc(Cl)cc3)c(=S)s2)ccc1Cl	16%	7%	16µM*	?	-15	-23
Cc1ccccc1-n1c(SCC(=O)NCC2CCCO2)nc2c([nH]c3ccccc32)c1=O (stereo not drawn)	3%	10%	i	i	-23	-82*
Cc1cccc(-n2ncc(C(=O)NCc3ccc4c(c3)OCO4)c2C2CCN(C(=O)OC(C)(C)C)CC2)c1	.	.	i	i	-5	.
Cc1nc(N2CCN(c3ccccn3)CC2)c2c(C)c(C(=O)Nc3ccccc3F)sc2n1	-5%	1%	?	21µM*	7	15
COc1ccc(C(=O)C(=O)N2CCC(Cc3ccccc3)CC2)cc1OC	.	.	?	i	-2	7
CCn1cc(C(=O)Nc2cccc(Cl)c2)c2cc(OC)c(OC)cc2c1=O	.	.	i	i	-2	.
CN[C@H]1C[C@H]2c3[nH]c4ccc(-c5ccc(OC)cc5)cc4c3CCN2C(=O)[C@H]1[C@H](C)O	.	.	?	5.8µM*	-6	-14
CCCC(C(=O)Nc1ccc(S(=O)(=O)N2CCOCC2)cc1)c1ccccc1 (stereo not drawn)	0.23µM*	?	i	i	0	-8
N#C/C(=C/c1ccc(-c2cc([N+](=O)[O-])ccc2Cl)o1)C(N)=O	?	?	12µM*	i	-17	-11
N#Cc1c(N2CCN(C(=O)c3ccco3)CC2)nc(-c2ccccc2)c2c1CCCC2	8%	7%	21µM*	i	38*	18
COc1ccc(-c2[nH]c(-c3ccc(OC)c(OC)c3)nc2SCC(=O)Nc2ccccc2)cc1	.	.	i	i	-15	.
Cc1ccc(CNc2ncnc3c2c(-c2ccccc2)cn3-c2ccccc2)cc1	.	.	i	i	-19	.
CCCCN(C(=O)c1cc(=O)[nH]c2ccccc12)c1c(N)n(CCC)c(=O)[nH]c1=O	31%	8%	?	i	7	10
Cc1ccc(N(Cc2cccs2)C(=O)c2ccc(OC(C)C)cc2)cc1	.	.	.	.	-6	.
Fc1ccc(/C=C/c2ccc3ccccc3n2)cc1	.	.	i	12µM*	.	.
COc1ccc(S(=O)(=O)N(C)CC(=O)Nc2ccc(C)cc2)cc1OC	-11%	-18%[9.22 µM]	?	i	-4	-6
CNc1nc(-c2ccccc2)nnc1C(F)(F)F	2%	-1%	i	i	4	0
CC(=O)c1ccc(N2CCN(S(=O)(=O)c3ccc4c(c3)CC(C)N4C(=O)C3CCC3)CC2)cc1 (stereo not drawn)	.	.	i	i	3	.
O=C(CCNC(=O)Cn1ccc2ccccc2c1=O)NCCCN1CCN(c2ccccc2F)CC1	1%	-5%	i	i	14	-68*
Cc1cc(C(F)(F)F)nn1-c1nc(-c2ccccc2)cc(C(F)(F)F)n1	.	.	i	i	2	.
COc1ccc(-c2nc3ccccc3o2)cc1NC(=O)COc1ccc(C)c(C)c1	.	.	?	5.8µM*	1	.
O=c1oc2cc(Oc3ccc(C(F)(F)F)cc3[N+](=O)[O-])ccc2c2c1CCC2	0%	?	21µM*	i	-7	-3
COc1ccc2c(c1)[C@H]1[C@H](CO2)[C@H](c2ccccc2)[C@]2(C)C(=O)Nc3ccc(Cl)cc3C(=O)N12	?	7%	i	i	-8	0
COc1cc2c(cc1NC(=O)c1cccc(F)c1)CCCC2	7%	21%	23µM*	i	-2	3
COc1ccccc1N1CCN(CCCNc2c(C)c(=O)n(C)c(=O)n2C)CC1	-5%	7%	i	i	0	-57*
SMILES	SW480 rerep	MCF10A rereplic	KB-V1 MDR tox	KB-3-1 cytotox	D3 ag	D3 antag
FC(F)Oc1ccccc1NC(=S)Nc1cccnc1	-3%	-21%	i	i	2	-10
Cc1oc(-c2ccccc2Cl)nc1CSCC(=O)NC1CC1	-1%	?	13µM*	i	7	16
CCN(CC)CCCOc1ccc(C)cc1Br	-21%	?	i	i	1	-75*
CCOC(=O)CC1(C)Oc2cc(Cl)ccc2N1S(=O)(=O)c1ccc(C)cc1 (stereo not drawn)	.	.	?	18µM*	-8	0
CCOC(=O)c1c(S(=O)(=O)N2CCCC(C(=O)Nc3cccc(Cl)c3)C2)c(C)n(C)c1C (stereo not drawn)	.	.	?	i	-4	.
COc1ccc(CC(=O)Nc2sc3c(c2C(N)=O)CCCC3)cc1OC	2%	7%	13µM*	?	17	16
Cc1ccccc1NS(=O)(=O)c1nnc(NC(=O)c2ccco2)s1	.	.	i	i	-6	.
O=C(CCC1COc2ccccc2O1)Nc1cccnc1 (stereo not drawn)	-15%	-4%	i	i	33*	25
Nc1cccc(P(=O)(c2ccccc2)c2ccccc2)c1	?	?	i	i	4	17
COC1CCN(C(=O)c2ccc3oc(Cc4ccc(Cl)cc4)nc3c2)CC1	-10%	3%	i	i	-8	5
COC(=O)c1ccc(NC(=O)CSc2cn(CC(=O)N3CCCCC3)c3ccccc23)cc1	.	.	.	.	16	.
O=C1C=C(c2ccccc2)C(=O)N1Nc1ccccc1	?	?	i	?	4	?
CCc1ccc(-c2cc(C(=O)N/N=C/c3c[nH]c4ccccc34)[nH]n2)cc1	6.5µM*	21µM*	?	?	3	2
COc1ccc(S(=O)(=O)N2N=C(C)Oc3ccccc3C2=O)cc1	4µM*	7.9µM*	3.7µM*	4.6µM*	-7	1
CCOC(=O)c1cc(NC(=O)N(CC)C2CCCCC2)c(C)nc1C	-2%	13%	23µM*	i	4	9
COc1ccc(/C=c2\s/c(=C/C(=O)c3ccc(C)cc3)[nH]c2=O)cc1OC	23%	13µM*	i	i	-4	0
Cc1cccc(C(c2sc3nc(-c4ccco4)nn3c2O)N2CCN(c3ccccc3)CC2)c1 (stereo not drawn)	.	.	i	i	-13	.
Cc1ccc2c(c1)C(=O)C(=O)N2Cc1ccc(OCCC(C)C)cc1	.	.	.	.	-18	.
COc1ccc(N2CCN(C(=O)Cn3cnc4nc5c(cc4c3=O)CCCC5)CC2)cc1	.	.	i	i	2	.
